The record followed here is PubChem BioAssay.

The source made the active and inactive calls.

Test [1] is described as follows: small molecules captured by biotinylated probe aFSTL3 – biochemical, small-molecule microarray, fluorescence 635/667, stem cell growth factor project, primary screen (AID 1064).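 Also: measures binding of the biotinylated anti-FSTL3 antibody to printed compounds.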 As to conditions: higher = more signal.
A short description of test [2]: binders from COS7 lysate, DM2A8 probe, primary screen, torsin A project, cell lysate, small-molecule microarray, fluorescence 635/667 (AID 1065). Particulars: higher = more signal, COS7 lysate expressing mutant human TOR1A.
The nature of test [3]: small molecules captured by biotinylated probe aFGF2 – biochemical, small-molecule microarray, fluorescence 635/667, stem cell growth factor project, primary screen (AID 1067).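 Also: measures binding of biotinylated aFGF2 protein to printed compounds on slides; z-score merges feature fluorescence and signal-to-noise across triplicate slides.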 Particulars: higher = more signal.
The nature of test [4]: small molecules captured by biotinylated probe aFGF10 – biochemical, small-molecule microarray, fluorescence 635/667, stem cell growth factor project, primary screen (AID 1071).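 Also: score merges 667 nm spot intensity and signal to noise from triplicate slides.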 As to conditions: higher = more signal.
Test [5] has as its target Neurogenic locus notch homolog protein 2 (Homo sapiens) (UniProt Q04721). In words: small molecules binding Notch2 protein – biochemical, small-molecule microarray, 635 nm fluorescence, stem cell growth factors, primary screen (AID 1073). Particulars: higher = more signal.
For test [6], the target named is Pro-neuregulin-1, membrane-bound isoform (Homo sapiens) (UniProt Q02297). Briefly: small molecules binding neuregulin-1 protein – biochemical, small-molecule microarray, fluorescence 635/667, psychiatric disease protein project, primary screen (AID 1075).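 Also: score combines 667 nm spot fluorescence with signal to noise.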 As to conditions: NRG1 binding, 635 nm fluorescence, higher = more signal.
Chain of Pro-neuregulin-1, membrane-bound isoform (Homo sapiens) (Q02297 whole entry, looked up, the tested form may be a part, canonical isoform): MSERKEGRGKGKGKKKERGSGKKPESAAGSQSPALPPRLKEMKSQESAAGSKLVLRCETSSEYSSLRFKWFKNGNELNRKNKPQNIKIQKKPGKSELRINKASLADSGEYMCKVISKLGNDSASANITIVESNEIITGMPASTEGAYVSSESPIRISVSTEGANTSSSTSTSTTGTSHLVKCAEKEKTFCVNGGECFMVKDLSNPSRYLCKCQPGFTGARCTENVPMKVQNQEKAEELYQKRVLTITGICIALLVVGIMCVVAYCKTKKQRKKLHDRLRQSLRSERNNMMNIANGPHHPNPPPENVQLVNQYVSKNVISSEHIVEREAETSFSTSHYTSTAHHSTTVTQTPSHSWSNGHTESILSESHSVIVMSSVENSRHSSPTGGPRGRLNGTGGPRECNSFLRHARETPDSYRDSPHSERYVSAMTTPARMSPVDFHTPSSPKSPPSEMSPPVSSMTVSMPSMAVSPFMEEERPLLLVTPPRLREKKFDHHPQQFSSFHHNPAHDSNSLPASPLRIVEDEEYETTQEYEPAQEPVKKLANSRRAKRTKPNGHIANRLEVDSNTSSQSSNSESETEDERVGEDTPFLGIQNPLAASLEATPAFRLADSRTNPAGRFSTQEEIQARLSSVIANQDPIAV
Test [7] relates to Neuregulin-1 EGF-like domain. Briefly: small molecules binding NRG1 EGF domain – biochemical, small-molecule microarray, 635 nm fluorescence, primary screen (AID 1081).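 Also: binding of the protein to compounds printed on small-molecule microarray slides.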 As to conditions: higher = more signal.
The nature of test [8]: FRG1 expression reporter modulators in myotubes – cell-based, C2C12 myotubes, firefly/Renilla luciferase, luminescence, FRG1 inhibition for FSHD, primary screen (AID 1084). As to conditions: FRG1 promoter luciferase, higher = more signal, called active from +8 up or from −8 down.
A short description of test [9]: small molecules captured by biotinylated probe aFST – biochemical, small-molecule microarray, fluorescence 635/667, stem cell growth factor project, primary screen (AID 1086).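 Also: score merges 667 nm fluorescence with signal-to-noise of each printed compound spot.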 Particulars: higher = more signal.
Test [10] is described as follows: binders of probe aHhip on microarray, primary screen, stem cell growth factor project, biochemical, small-molecule microarray, fluorescence 635/667 (AID 1087).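 Also: score merges spot fluorescence at 667nm with spot signal to noise ratio.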 Particulars: higher = more signal.
Test [11] has as its system PRMT1 (protein arginine N-methyltransferase 1). Briefly: small molecules binding arginine methyltransferase PRMT1 – biochemical, small-molecule microarray, 635 nm fluorescence, primary screen (AID 1088).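 Also: binding of Prmt1 protein to compounds spotted on small-molecule microarray slides.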 Particulars: higher = more signal.
Test [12] in a line: growth effects on S. cerevisiae YJM789 – YJM789 clinical isolate, OD600, 24 h, basal, primary screen (AID 1089).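 Also: growth of clinical yeast isolate S. cerevisiae YJM 789 seeded 1000 cells per well; test concentration not given here.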 As to conditions: higher = more signal, called active from +8 up or from −8 down.
Test [13] can be described thus: S. pombe growth modifiers, basal conditions – strain 972, OD600, 24 h, no modulator, primary screen (AID 1090).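 Also: basal condition with compound alone and no growth modifier present; test concentration not given here.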 As to conditions: S. pombe 972 growth, higher = more signal, called active from +8 up or from −8 down.
Test [14] in a line: budding yeast growth modifiers under rapamycin – strain BY4716, OD600, 96 h, primary screen (AID 1091). Also: test concentration not given here. As to conditions: S. cerevisiae BY4716 + rapamycin, higher = more signal, called active from +8 up or from −8 down.
The target in test [15] is Torsin-1A-interacting protein 2 (Homo sapiens) (UniProt Q8NFQ8). Briefly: small molecules binding lysate-expressed LULL1 – cell lysate, human LULL1 lysate, 635/667 nm fluorescence, primary screen (AID 1092).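 Also: probe is lysate of COS7 cells overexpressing human LULL1; score merges per-feature 667 nm fluorescence with signal-to-noise.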 Particulars: small-molecule microarray, hLULL1 lysate binding, 635 nm fluorescence; higher = more signal.
Chain of Torsin-1A-interacting protein 2 (Homo sapiens) (Q8NFQ8 whole entry, looked up): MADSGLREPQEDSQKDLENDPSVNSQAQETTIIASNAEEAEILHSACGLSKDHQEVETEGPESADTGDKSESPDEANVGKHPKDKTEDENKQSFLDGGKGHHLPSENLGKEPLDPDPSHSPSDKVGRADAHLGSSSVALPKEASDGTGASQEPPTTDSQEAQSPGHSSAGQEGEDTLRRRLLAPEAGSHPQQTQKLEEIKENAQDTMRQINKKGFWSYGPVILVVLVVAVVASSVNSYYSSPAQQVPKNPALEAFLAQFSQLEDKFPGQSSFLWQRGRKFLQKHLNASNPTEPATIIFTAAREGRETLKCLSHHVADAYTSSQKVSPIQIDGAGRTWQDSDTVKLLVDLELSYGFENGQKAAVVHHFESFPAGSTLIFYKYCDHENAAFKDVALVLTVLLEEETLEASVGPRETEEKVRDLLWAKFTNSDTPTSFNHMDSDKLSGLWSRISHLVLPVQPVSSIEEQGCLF
The nature of test [16]: optical density change of DRC41 E. coli – strain DRC41, OD650, 24 h, E. coli filamentation project, primary screen (AID 1093).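 Also: MC1000 strain lacking acrAB efflux and sulA so SOS filamentation is blocked; test concentration not given here.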 Particulars: E. coli DRC41 growth, higher = more signal, called active from +8 up or from −8 down.
Test [17] can be described thus: probe aLefty2 binding to arrayed compounds – biochemical, biotinylated probe, 635/667 nm fluorescence, primary screen (AID 1094).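 Also: score merges spot fluorescence near 667 nm with spot signal-to-noise ratio.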 As to conditions: small-molecule microarray, higher = more signal.
Test [18] has as its system Noggin (protein binding on small-molecule microarray). In words: small molecules binding Noggin protein – biochemical, 635/667 nm fluorescence, primary screen (AID 1095).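 Also: score merges 667 nm feature fluorescence with signal to noise over triplicate slides.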 Particulars: 635 nm fluorescence, higher = more signal.
In test [19] the target is Neurogenic locus notch homolog protein 3 (Homo sapiens) (UniProt Q9UM47). Briefly: small molecules binding NOTCH3 protein – biochemical, 635/667 nm fluorescence, primary screen (AID 1096). As to conditions: small-molecule microarray, 635 nm fluorescence, higher = more signal.
Chain of Neurogenic locus notch homolog protein 3 (Homo sapiens) (Q9UM47 whole entry, looked up): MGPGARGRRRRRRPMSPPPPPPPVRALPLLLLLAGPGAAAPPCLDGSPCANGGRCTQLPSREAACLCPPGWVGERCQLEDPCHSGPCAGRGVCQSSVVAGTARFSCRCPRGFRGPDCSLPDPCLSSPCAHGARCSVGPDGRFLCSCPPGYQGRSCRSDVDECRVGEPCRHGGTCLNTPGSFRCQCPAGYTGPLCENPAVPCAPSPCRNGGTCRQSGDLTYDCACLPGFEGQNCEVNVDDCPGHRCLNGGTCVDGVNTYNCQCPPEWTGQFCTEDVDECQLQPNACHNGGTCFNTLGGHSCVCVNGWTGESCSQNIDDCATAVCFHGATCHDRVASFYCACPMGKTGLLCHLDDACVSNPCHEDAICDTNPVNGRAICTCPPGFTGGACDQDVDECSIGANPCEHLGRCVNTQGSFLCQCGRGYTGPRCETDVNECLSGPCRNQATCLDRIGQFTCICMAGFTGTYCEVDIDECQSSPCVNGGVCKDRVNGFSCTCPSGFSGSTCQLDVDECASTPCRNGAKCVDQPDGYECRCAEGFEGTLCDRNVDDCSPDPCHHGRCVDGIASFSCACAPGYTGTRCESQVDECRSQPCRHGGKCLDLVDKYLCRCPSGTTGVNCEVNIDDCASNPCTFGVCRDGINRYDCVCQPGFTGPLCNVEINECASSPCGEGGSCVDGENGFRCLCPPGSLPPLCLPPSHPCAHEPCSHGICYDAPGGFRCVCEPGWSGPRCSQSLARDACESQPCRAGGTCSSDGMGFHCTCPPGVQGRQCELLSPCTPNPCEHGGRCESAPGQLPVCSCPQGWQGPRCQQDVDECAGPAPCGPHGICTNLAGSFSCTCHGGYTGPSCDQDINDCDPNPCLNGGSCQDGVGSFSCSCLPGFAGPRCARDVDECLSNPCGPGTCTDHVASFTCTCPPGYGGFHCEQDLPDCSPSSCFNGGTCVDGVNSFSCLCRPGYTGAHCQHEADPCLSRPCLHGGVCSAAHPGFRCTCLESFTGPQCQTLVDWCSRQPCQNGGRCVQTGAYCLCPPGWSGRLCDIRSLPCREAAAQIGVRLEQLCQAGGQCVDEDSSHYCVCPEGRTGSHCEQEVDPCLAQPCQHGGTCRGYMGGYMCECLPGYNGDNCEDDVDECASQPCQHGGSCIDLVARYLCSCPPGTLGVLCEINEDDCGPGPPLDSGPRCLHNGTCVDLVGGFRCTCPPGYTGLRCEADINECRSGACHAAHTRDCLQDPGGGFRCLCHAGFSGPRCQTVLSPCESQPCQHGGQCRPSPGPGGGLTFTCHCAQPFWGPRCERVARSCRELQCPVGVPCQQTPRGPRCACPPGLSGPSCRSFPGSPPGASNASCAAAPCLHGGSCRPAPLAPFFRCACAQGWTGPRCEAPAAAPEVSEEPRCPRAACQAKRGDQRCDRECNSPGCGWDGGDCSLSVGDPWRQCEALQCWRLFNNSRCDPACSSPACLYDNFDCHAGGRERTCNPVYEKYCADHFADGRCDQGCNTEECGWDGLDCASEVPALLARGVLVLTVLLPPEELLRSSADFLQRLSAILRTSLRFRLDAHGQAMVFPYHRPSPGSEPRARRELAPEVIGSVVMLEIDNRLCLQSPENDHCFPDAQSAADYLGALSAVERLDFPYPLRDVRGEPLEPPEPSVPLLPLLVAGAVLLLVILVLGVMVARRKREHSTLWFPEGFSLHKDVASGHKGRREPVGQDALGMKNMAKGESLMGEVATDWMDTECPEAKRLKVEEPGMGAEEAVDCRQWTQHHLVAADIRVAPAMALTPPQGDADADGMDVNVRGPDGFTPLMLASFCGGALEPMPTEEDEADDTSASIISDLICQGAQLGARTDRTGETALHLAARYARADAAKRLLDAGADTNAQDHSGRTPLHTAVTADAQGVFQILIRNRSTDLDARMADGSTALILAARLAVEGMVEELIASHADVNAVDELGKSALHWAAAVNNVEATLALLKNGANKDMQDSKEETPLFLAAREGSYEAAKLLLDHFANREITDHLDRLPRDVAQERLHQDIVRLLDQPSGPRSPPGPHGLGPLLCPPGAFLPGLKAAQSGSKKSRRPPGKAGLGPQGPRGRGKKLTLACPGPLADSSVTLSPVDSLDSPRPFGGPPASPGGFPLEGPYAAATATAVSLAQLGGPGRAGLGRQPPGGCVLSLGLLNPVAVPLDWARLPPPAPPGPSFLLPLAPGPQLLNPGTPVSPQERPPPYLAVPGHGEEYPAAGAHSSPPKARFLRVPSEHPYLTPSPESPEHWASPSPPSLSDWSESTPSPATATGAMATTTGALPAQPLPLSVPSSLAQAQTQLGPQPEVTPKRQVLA
The nature of test [20]: probe aEGFR binding to arrayed compounds – biochemical, biotinylated probe, 635/667 nm fluorescence, primary screen (AID 1097).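 Also: probe is a biotinylated anti-EGFR antibody binding compounds printed on slides; score combines fluorescence near 667 nm and signal to noise of each spot.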 As to conditions: small-molecule microarray, higher = more signal.

With `CN(C)C(=O)[C@]1(CCS(=O)(=O)c2ccccc2)N=C(c2ccc(OCCCO)cc2)O[C@@H]1c1ccccc1N=[N+]=[N-]`, the composite z-score in [1] stood at 0.169; in [2], 1.13; in [3] it was 0.15; in test [4], 1.16; in test [5], 1.59; in test [6], 1.27. Also, the composite z-score in test [7] was found to be 1.4; in test [9], 1.84; in test [10], 0.155; in test [11], 1.53; in test [15] it was 3.78; in test [17] it was 0.429. Further, the values for the composite z-score in test [18], in test [19] and in test [20] were 1.42, 1.05 and 0.204, respectively. For the same molecule, the z-score is 2.79 (inactive) in [8]; 0.154 (inactive) in test [12]; -0.327 (inactive) in [13]; 1.69 (inactive) in [14]; 0.0837 (inactive) in test [16].
For `COc1ccc([Si](C)(C)[C@@H]2[C@@H](CC(=O)N(CCO)Cc3ccccc3)O[C@]3(C(=O)N(c4ccccc4)c4ccccc43)[C@H]2C)cc1`, the composite z-score in test [1] was -0.337; in [2] it was 0.326; in [3], -0.0455; in [4], 0.276; in test [5], 0.212; in [6], 0.954. The composite z-score in [7] is 1; in test [9], 0.593; in test [10] it was -0.0994; in test [11], 1.56; in test [15] it was 2.26; in test [17] it was -0.0722. The results for the composite z-score in test [18], in [19] and in [20] were 1.26, 1.1 and -0.0512, respectively. Moreover, the z-score in [8] was -2.62 (inactive); in test [12] it was -0.14 (inactive); in test [13] it was 0.001 (inactive); in test [14], 0.842 (inactive); in test [16] it was 1.01 (inactive).
In the case of `CC(C)(C)OC(=O)CC[C@]1(C(=O)NCc2ccccc2)N=C(c2ccc(OCCCO)cc2)O[C@H]1c1ccccc1CN=[N+]=[N-]`, the composite z-score in test [1] was -0.0386; in [2] it was 0.357; in test [3], 0.119; in [4], 0.618; in test [5], 1.55; in [6] it was 1.22. The composite z-score in test [7] is 1.31; in [9], 1.48; in test [10], -0.0296; in [11], 1.54; in test [15], 3.46; in [17] it was 0.214. Moreover, the composite z-score in test [18] was 1.2; in test [19] it was 1.05; in [20], 0.134. Also, the z-score in test [8] is -2.07 (inactive); in test [12] it was 0.133 (inactive); in test [13] it was 0.0256 (inactive); in test [14], 0.176 (inactive); in [16], 0.868 (inactive).
Consider `O=C(NCC(F)(F)F)[C@@H]1c2ccccc2C(=O)N(Cc2ccccc2C(F)(F)F)[C@H]1c1ccc(CO)cc1`, for which the composite z-score in test [1] was 0.597; in [2] it was -0.0704; in [3] it was -0.156; in test [4], 0.424; in [5], -0.169; in test [6], 0.997. Also, the composite z-score was 1.3 in [7]; -0.181 in test [9]; 0.113 in test [10]; 0.928 in test [11]; 1.28 in test [15]; -0.062 in test [17]. In addition, the composite z-score in test [18] is -0.416; in test [19], -0.258; in test [20], -0.274. The z-score is -1.49 (inactive) in [8]; -0.268 (inactive) in [12]; -0.205 (inactive) in test [13]; -0.503 (inactive) in test [14]; 0.31 (inactive) in test [16].
As to `O=C1c2ccccc2[C@](Cc2ccccc2I)(C(=O)NCC(F)(F)F)[C@H](c2ccc(CO)cc2)N1C1CCCCC1`, the composite z-score in [1] is -0.0894; in test [2], -0.089; in test [3] it was 0.0772; in test [4], 0.94; in test [5], 1.14; in test [6] it was 1.76. In addition, the composite z-score in test [7] is 0.985; in [9] it was 0.593; in test [10] it was -0.134; in test [11], 1.56; in test [15] it was 3.02; in test [17] it was -0.0408. Further, the composite z-score in [18] is 0.169; in [19] it was 1.08; in [20] it was -0.0315. Also, the z-score in test [8] is -0.85 (inactive); in test [12] it was 0.0808 (inactive); in test [13], -1.76 (inactive); in [14], -0.0447 (inactive); in [16] it was 1.38 (inactive).
